Growth data for 40 molecules are collected here from the supplement of paper PMC9262897, “Low-cost anti-mycobacterial drug discovery using engineered E. coli” (Nature Communications, 2022).

Counter-ions that a name gives are not always drawn. ± gives the standard deviation of the averaged measurements.

The subject of this test is E. coli TESEC Alr+ wild-type control. The test can be described thus: growth (OD600 after 10 h); higher = more growth (less inhibition). As to conditions: compound 0.1 mM; raw OD600 reference: median of DMSO wells 0.49, cell-free background 0.052. The procedure:
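TESEC Mtb Alr E. coli (ΔaraC ΔtolC ΔentC Δalr ΔdadX, arabinose-inducible Mtb Alr) or the Alr+ wild-type control strain, grown in defined M9-fructose medium without D-alanine in 96-well plates with Prestwick library compounds at 0.1 mM and 1% DMSO. Low Alr induction is 0.1 µM arabinose and high induction is 10 mM arabinose.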
The molecule `Cc1cc2c(s1)Nc1ccccc1N=C2N1CCN(C)CC1` [Olanzapine] yielded a growth of 0.502 ± 0.029.

In the case of `C[C@H](CCC(=O)O)[C@H]1CC[C@H]2[C@@H]3[C@@H](O)C[C@@H]4C[C@H](O)CC[C@]4(C)[C@H]3CC[C@]12C` [Urosiol], the growth came out at 0.406 ± 0.011.

`CNCC[C@@H](Oc1ccccc1C)c1ccccc1` [Tomoxetine hydrochloride]: the growth was found to be 0.441 ± 0.016.

`Cc1c(NC(C)C)c(=O)n(-c2ccccc2)n1C` [Isopyrin hydrochloride] had a growth of 0.44 ± 0.036.

Regarding `CN1CCN(c2c(F)cc3c(=O)c(C(=O)O)cn4c3c2SCC4)CC1` [Rufloxacin], the growth amounted to 0.0549 ± 0.00072.

`Cc1c(N)c(=O)n(-c2ccccc2)n1C` [Ampyrone] had a growth of 0.457 ± 0.017.

Take `O=C(CCCCC(=O)Nc1c(I)cc(I)c(C(=O)O)c1I)Nc1c(I)cc(I)c(C(=O)O)c1I` [Iodipamide]: the growth was determined as 0.527 ± 0.092.

The molecule `Clc1ccccc1C(c1ccccc1)(c1ccccc1)n1ccnc1` [Clotrimazole] yielded a growth of 0.0507 ± 0.0011.

`O=C1Nc2ccc(Cl)cc2[C@@](C#CC2CC2)(C(F)(F)F)O1` [Efavirenz] returned a growth of 0.047 ± 0.00044.

In the case of `CCSc1ccc2c(c1)N(CCCN1CCN(C)CC1)c1ccccc1S2` [Thiethylperazine dimalate], the growth is 0.0499 ± 0.0032.

Molecule `C[C@H](O)C(=O)Nc1c(I)c(C(=O)NC(CO)CO)c(I)c(C(=O)NC(CO)CO)c1I` [Iopamidol] had a growth of 0.465 ± 0.036.

Turning to `O=c1[nH]c(=O)n([C@H]2C[C@H](O)[C@@H](CO)O2)cc1F` [Floxuridine], the growth came out at 0.356 ± 0.0098.

`Cn1c(=O)c2c(ncn2CC2OCCO2)n(C)c1=O` [Doxofylline] returned a growth of 0.475 ± 0.076.

Consider `CC(C)(Oc1ccc(C2CC2(Cl)Cl)cc1)C(=O)O` (stereo not given) [Ciprofibrate], for which the growth is 0.515 ± 0.079.

`CO[C@H]1C[C@H](O[C@H]2[C@H](C)[C@@H](O[C@@H]3O[C@H](C)C[C@H](N(C)C)[C@H]3OC(C)=O)[C@@H](C)C[C@@]3(CO3)C(=O)[C@H](C)[C@@H](OC(C)=O)[C@@H](C)[C@@H](C)OC(=O)[C@@H]2C)O[C@@H](C)[C@@H]1OC(C)=O` [Troleandomycin] returned a growth of 0.0617 ± 0.0015.

In the case of `CC(C)c1nc(CN(C)C(=O)N[C@H](C(=O)N[C@@H](Cc2ccccc2)C[C@H](O)[C@H](Cc2ccccc2)NC(=O)OCc2cncs2)C(C)C)cs1` [Ritonavir], the growth was 0.362 ± 0.01.

For `C[C@]12CCC(=O)C=C1C=C[C@@H]1[C@@H]2CC[C@@]2(C)[C@H]1CC[C@@]21CCC(=O)O1` [Canrenone], the growth worked out at 0.282 ± 0.014.

Turning to `C=CCOC(Cn1ccnc1)c1ccc(Cl)cc1Cl` (stereo not given) [Enilconazole], the growth came to 0.11 ± 0.01.

In the case of `CC(O)(P(=O)(O)O)P(=O)(O)O` [Etidronic acid, disodium salt], the growth was 0.578 ± 0.046.

`Oc1c(Cl)cc(Cl)c(Cl)c1Cc1c(O)c(Cl)cc(Cl)c1Cl` [Hexachlorophene] registered a growth of 0.05693 ± 0.00042.

Take `CC(=O)CC(c1ccc([N+](=O)[O-])cc1)c1c(O)c2ccccc2oc1=O` (stereo not given) [Acenocoumarol]: the growth amounted to 0.503 ± 0.0074.

For the molecule `CC1Cc2ccccc2N1NC(=O)c1ccc(Cl)c(S(N)(=O)=O)c1` (stereo not given) [Indapamide], the growth came out at 0.497 ± 0.015.

For the molecule `CN(C)CCOC(=O)COc1ccc(Cl)cc1` [Meclofenoxate hydrochloride], the growth worked out at 0.511 ± 0.083.

With `COCC(=O)Nc1c(I)c(C(=O)NCC(O)CO)c(I)c(C(=O)N(C)CC(O)CO)c1I` (stereo not given) [Iopromide], the growth was 0.464 ± 0.037.

Turning to `CC(=O)O[C@]1(C(C)=O)CC[C@H]2[C@@H]3C=C(Cl)C4=CC(=O)CC[C@]4(C)[C@H]3CC[C@@]21C` [Chlormadinone acetate], the growth was found to be 0.442 ± 0.0057.

The molecule `C#C[C@]1(O)CC[C@H]2[C@@H]3[C@H](C)CC4=C(CCC(=O)C4)[C@H]3CC[C@@]21C` [Tibolone] showed a growth of 0.393 ± 0.015.

`CCCCCCNC(=O)n1cc(F)c(=O)[nH]c1=O` [Carmofur] registered a growth of 0.508 ± 0.04.

`C[C@H]1[C@H](NC(=O)/C(=N\OC(C)(C)C(=O)O)c2csc(N)n2)C(=O)N1S(=O)(=O)O` [Aztreonam] showed a growth of 0.385 ± 0.016.

Molecule `CC1(C)O[C@@H]2C[C@H]3[C@@H]4C[C@H](F)C5=CC(=O)C=C[C@]5(C)[C@H]4[C@@H](O)C[C@]3(C)[C@]2(C(=O)CO)O1` [Flunisolide] displayed a growth of 0.418 ± 0.031.

`COc1cc2nc(N(C)CCCNC(=O)C3CCCO3)nc(N)c2cc1OC` (stereo not given) [Alfuzosin hydrochloride] showed a growth of 0.462 ± 0.029.

Molecule `CN(C)CCOC(c1ccc(Cl)cc1)c1ccccn1` (stereo not given) [Carbinoxamine maleate salt] gave a growth of 0.438 ± 0.022.

In the case of `COc1cc(-c2ccc(=O)[nH]n2)ccc1OC(F)F` [Zardaverine], the growth came out at 0.442 ± 0.044.

Turning to `O=C(CCCN1CCC(O)(c2ccc(Cl)cc2)CC1)c1ccc(F)cc1` [Haloperidol], the growth was 0.354 ± 0.006.

As to `Cc1scc2c1N(C(=O)CN1CCN(C)CC1)c1ccccc1NC2=O` [Telenzepine dihydrochloride], the growth was 0.545 ± 0.024.

`Cc1cc(=O)oc2cc(O)ccc12` [Hymecromone] gave a growth of 0.631 ± 0.01.

Consider `NS(=O)(=O)c1cc(C(=O)O)cc(N2CCCC2)c1Oc1ccccc1` [Piretanide], for which the growth turned out to be 0.444 ± 0.0057.

In turn, `Cn1c(=O)c2c(ncn2CC(O)CO)n(C)c1=O` (stereo not given) [Diprophylline] registered a growth of 0.45 ± 0.05.

For `CCCCCCC[N+](CC)(CC)CCCCc1ccc(Cl)cc1` [Clofilium tosylate], the growth is 0.0487 ± 0.00091.

Take `Nc1ccc(S(=O)(=O)Nc2ccnn2-c2ccccc2)cc1` [Sulfaphenazole]: the growth was found to be 0.484 ± 0.04.

The molecule `CCN(CC)CCNC(=O)c1cc(Br)c(N)cc1OC` [Bromopride] came in with a growth of 0.428 ± 0.011.
